Screens (PubChem BioAssay)
FLuc modulator = inhibits or activates purified firefly luciferase, miR-21 counter-screen. P08659. purified FLuc, Km substrates, luminescence inhibition. Potency, µM (series often up to 57.5 µM), most hits filed as inhibitors. 360,000 tested, 6.9% active; further: nearly all actives have a fitted effect of over 55% in size
Target sequence (P08659 whole entry, looked up): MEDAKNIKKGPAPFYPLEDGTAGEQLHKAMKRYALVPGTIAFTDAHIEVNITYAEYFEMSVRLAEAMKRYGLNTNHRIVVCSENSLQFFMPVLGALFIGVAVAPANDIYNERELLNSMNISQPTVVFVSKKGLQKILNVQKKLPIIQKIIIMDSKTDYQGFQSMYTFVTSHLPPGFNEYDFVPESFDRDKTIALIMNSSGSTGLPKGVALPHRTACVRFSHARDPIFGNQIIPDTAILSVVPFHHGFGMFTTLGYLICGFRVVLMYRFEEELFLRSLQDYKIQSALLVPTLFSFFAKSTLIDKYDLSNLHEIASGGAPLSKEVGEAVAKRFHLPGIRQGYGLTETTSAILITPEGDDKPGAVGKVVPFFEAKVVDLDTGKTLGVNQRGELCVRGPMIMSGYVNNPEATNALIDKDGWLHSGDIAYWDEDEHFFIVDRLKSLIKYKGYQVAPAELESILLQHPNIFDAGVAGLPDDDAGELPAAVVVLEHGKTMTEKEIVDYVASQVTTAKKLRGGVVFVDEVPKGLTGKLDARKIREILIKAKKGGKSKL
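Purified P. pyralis luciferase (10nM final) with 10uM D-luciferin and 10uM ATP (Km levels) in 50mM Tris acetate pH 7.5, 10mM Mg acetate, 0.01% Tween-20, 0.05% BSA; qHTS 6-point titration, ~60 µM downward; luminescence read.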
Luc counter = blocks Kinase-Glo luciferase, a counter-screen artifact; Kinase-Glo luciferase, ATP luminescence, 8 min; Potency, µM (titrated, usually from 38.3 µM), hits mostly inhibitors; 200,000 tested, 0.28% active; further: nearly all actives have a fitted effect of over 60% in size
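Inhibition of Kinase-Glo luciferase light generation was assessed at 10 uM ATP in pH 7.2 imidazole buffer, with luminescence measured after eight minutes at ambient temperature.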
Rab9 promoter act = activators of Rab9 promoter; Huh7 Rab9 promoter-luciferase reporter, luminescence, 24 h; Potency, µM (series often up to 9.22 µM), actives largely listed as activators; 320,000 tested, 2.8% active; AID 485297; further: nearly all actives have a fitted effect of over 60% in size
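Using Huh7 cells stably transfected with Rab9 promoter–luciferase, compounds were incubated 24 h at 37 °C, 5% CO2; luciferase luminescence was read 10 min after reagent addition.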
SMN2 splice up = increases expression of the SMN2 splice variant; AID 1458; 210,000 tested, 2.8% active; HEK293 SMN2-luciferase splicing reporter, luminescence, 30-36 h; Potency, µM (top dose mostly 46.1 µM), most hits filed as activators; further: nearly all actives have a fitted effect of over 55% in size
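HEK293 cells carry an SMN2 […]–luciferase reporter in which exon 7 inclusion puts luciferase in frame. Cells were plated 10-12 h before compound addition, then incubated 30-36 h at 37C. ONE-Glo luminescence was read; sodium butyrate at 4.5 mM final served as control.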
NPC1 prom act = activators of NPC1 promoter. Huh7 NPC1 promoter luciferase reporter, 24 h. Potency, µM (doses to about 9.22 µM), actives largely listed as activators. 320,000 tested, 2.4% active; further: nearly all actives have a fitted effect of over 60% in size
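Readout is luciferase luminescence, reflecting NPC1 promoter activation in stably transfected Huh7 cells after 24 h compound exposure at 37 °C in reduced-serum medium with 10% FBS.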
ELG1 genotox = induces genotoxicity in HEK293T cells with luciferase-tagged ELG1. HEK293T ELG1-luciferase reporter, luminescence, 16 h. Potency, µM (doses to about 46 µM), actives largely listed as activators. 330,000 tested, 1.3% active. AID 504466; further: nearly all actives have a fitted effect of over 60% in size
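Genotoxic stress is detected as increased luminescence from luciferase-tagged ELG1 in HEK293T cells, measured with ONE-Glo after a 16 hr treatment at 37 °C.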
Numbers stand for hits; 0 = inactive; ? = inconclusive; - = no result shown. Most compounds without a hit are left out; they make up all but 7.3% or so of the library. The call rests on the fitted dose curve; in most records, active means well fitted curve in the direction sought with a large enough effect; inconclusive means small, poorly fitted or top-dose-only effect, or another doubt; inactive means no such curve, though single readings can be large; an effect the other way counts as inactive or inconclusive.

SMILES	FLuc modulator	Luc counter	Rab9 promoter act	SMN2 splice up	NPC1 prom act	ELG1 genotox
Cc1ccc(C(=O)NCCn2ccc3ccccc32)cc1[N+](=O)[O-]	0	0	0	?	0	0
N#Cc1c(NC2CCCCC2)nc(-c2ccco2)c2c1CCCC2	0	0	0	0	0	0
Cc1ccc(-c2nc(-c3ccncc3)no2)cc1	1.69µM	-	1µM	-	0.891µM	3.66µM
COc1ccc(CNC(=O)C2CCN(c3nc4ccc(C)cc4[nH]3)CC2)cc1	0	-	-	-	-	-
CCn1nc(C)c(Br)c1-c1nc(CS(=O)(=O)c2ccsc2)no1	0	-	0	-	0	0
Nc1c(C(=O)c2ccc(Br)s2)oc2ccccc12	7.6µM	0	?	?	?	?
COc1ccc(-c2nnc(-c3cccnc3)o2)cc1	?	0	?	?	?	?
COC(=O)COc1cccc(NC(=O)c2ccc(Cl)cc2)c1	27µM	0	0	0	0	0
Cc1onc(-c2ccccc2Cl)c1C(=O)Nc1sc2c(c1C#N)CCC2	0	0	0	0	0	0
COc1ccc(OC)c(CCNC(=O)c2nc(-c3ccc(Cl)cc3)n3c2CCCCC3)c1	0	-	-	-	-	-
Cc1cccc(OCc2ccc(-c3nc(C#N)c(N4CCN(c5ccccc5)CC4)o3)o2)c1	0	-	-	-	-	-
COc1ccc(-c2cc(C(=O)N3CCOCC3)no2)cc1	1.5µM	-	0.45µM	-	0.35µM	0.41µM
COc1ccccc1Oc1ncnc2c1oc1ccccc12	0	0	0	0	0	0
O=C(N=Nc1c(O)n(Cc2ccccc2)c2ccccc12)c1ccncc1	24µM	-	0	-	0	0
O=C(CCCn1cnc([N+](=O)[O-])n1)Nc1ccc(F)c(Cl)c1	0	0	0	0	0	0
CCN(CC)c1ccc(C(=O)NNC(=O)c2cccn2C)cc1	?	-	3.5µM	-	?	?
CC(C)C(=O)OC1CCS(=O)(=O)c2sccc21 (centres undefined)	0	0	0	0	0	0
Cc1cccc(CCNC(=O)c2ccc3c(c2)nc2n3CCCCC2)c1	4.8µM	-	-	-	-	-
COc1ccc2[nH]c(=O)c(CN(C(=O)c3ccncc3)C(C)C)cc2c1	0	0	0	?	0	0
Cc1ccc(-c2cc(C(=O)Nc3nn[nH]n3)c3ccccc3n2)cc1	3.79µM	0	0	0	0	0
Clc1cccc(Cl)c1Cn1ccc(C2CC2)n1	12µM	0	3.2µM	?	?	?
CC(=O)c1c(C)oc2ccc(OCc3ccccc3)cc12	17µM	-	0	-	0	0
Cc1ccc(S(=O)(=O)Nc2cccc(-c3ccc(N4CCCCC4)nn3)c2)s1	1.1µM	-	-	-	-	-
COc1ccc(/C=C2/N=C3CCCCCN3C2=O)cc1OC	?	0	0	0	0	?
COc1cccc(C(=O)Nc2ccc3ccccc3c2)c1	0.477µM	-	0.794µM	-	3.16µM	?
SMILES	FLuc modulator	Luc counter	Rab9 promoter act	SMN2 splice up	NPC1 prom act	ELG1 genotox
CC(C)(C)c1ccc(OCCC(=O)NNC(=O)c2ccccc2)cc1	0	-	0	-	0	0
COc1ccccc1-c1nnc(SC2CCc3ccccc3NC2=O)s1 (centres undefined)	0	0	0	0	0	0
O=C(O)c1ccc(N/N=C/c2ccc(OC(=O)c3cccc(Cl)c3)cc2)cc1	19µM	-	?	-	?	0
N/C(=N\NC(=O)c1ccc(F)cc1)c1cc2ccccc2oc1=O	0	0	0	0	0	0
N#Cc1c(N)nc2c(c1N)CC(COc1ccccc1)O2 (centres undefined)	16.9µM	0	4.47µM	-	2.82µM	?
CCCOc1cccc(C(=O)Nc2ccc3c(c2)OCCO3)c1	0.95µM	-	?	-	3.2µM	2.3µM
CCSc1ccccc1C(=O)N1CCN(c2nc3ccccc3s2)CC1	0	-	-	-	-	-
CSc1ccccc1C(=O)Nc1nc2ccccc2c(=O)[nH]1	19µM	-	2.8µM	-	0	0
COc1cc(C(=O)Oc2ccc(/C=N/NC(=O)c3ccncc3)cc2)cc(OC)c1OC	0	-	0	-	0	0
